Reference: PubChem BioAssay
Calls of active or inactive are those of the source.

Key:
[1] = A549 cell viability effects, profiling panel, calcein-AM fluorescence, 48 h, basal (AID 1162); settings: higher = more signal
[2] = adipocyte viability effects, profiling panel, cell-based, 3T3-L1 adipocytes, calcein-AM fluorescence, 48 h, basal (AID 1163); settings: 3T3-L1 adipocytes viability, higher = more signal
[3] = HepG2 cell viability effects, profiling panel, calcein-AM fluorescence, 48 h, basal (AID 1164); settings: higher = more signal
[4] = MM1S cell viability effects, profiling panel, calcein-AM fluorescence, 48 h, basal (AID 1165); settings: higher = more signal;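 further: viability of MM1S multiple myeloma cells under basal unstimulated conditions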
[5] = basal RPMI8226 viability, no added stimulus, profiling panel, cell-based, calcein-AM fluorescence, 48 h, PK04 Diversity Set (AID 1166); settings: RPMI8226 myeloma viability, higher = more signal;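 further: cells grown under basal conditions without added stimulus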
[6] = basal HepG2 mitochondrial membrane potential changes, profiling panel, cell-based, JC-1 fluorescence, 24 h, 100 nL compound (AID 1167); settings: higher = more signal
[7] = basal 3T3-L1 adipocyte mitochondrial potential changes, profiling panel, cell-based, JC-1 fluorescence, 3T3-L1 adipocytes, 24 h, 100 nL compound (AID 1168); settings: JC-1 mitochondrial fluorescence, higher = more signal, called active from +8 up or from −8 down
[8] = basal RPMI8226 mitochondrial membrane potential changes, profiling panel, cell-based, JC-1 fluorescence, 24 h, 100 nL compound (AID 1169); settings: RPMI8226 myeloma, JC-1 mitochondrial potential fluorescence, higher = more signal
[9] = basal MM1S mitochondrial membrane potential changes, profiling panel, cell-based, JC-1 fluorescence, 24 h, 100 nL compound (AID 1170); settings: higher = more signal
[10] = A549 lung cancer cell viability effects, profiling panel, resazurin fluorescence, 24 h, PK04 Diversity Set (AID 1171); settings: higher = more signal, called active from +8 up or from −8 down
Further: test concentration not given here.

SMILES | z-score [1] | z-score [2] | z-score [3] | z-score [4] | z-score [5] | z-score [6] | z-score [7] | z-score [8] | z-score [9] | z-score [10]
O=C1N(Cc2ccccc2)c2ccccc2C[C@@]12COC(c1ccc(OCCCO)cc1)=N2 | -0.633 | 0.629 | -0.409 | -2.94 | -1.19 | -1.08 | -0.382 (inactive) | -0.907 | -0.589 | 1.41 (inactive)
COCCOC(=O)N1C(=O)[C@@]2(c3cc(C#CCC(C(=O)OC)C(=O)OC)ccc31)[C@H](c1ccc(O)cc1)N1[C@H](c3ccccc3)[C@H](c3ccccc3)OC(=O)[C@H]1[C@@H]2C(=O)Nc1nc2ccccc2s1 | -0.451 | 0.982 | -0.0867 | 0.121 | -0.6 | -1.18 | -1.98 (inactive) | -0.164 | 0.0358 | 0.066 (inactive)
CN1C(=O)[C@@H]2[C@@H](CC(COc3ccccc3)=C3[C@@H](CCc4ccccc4)OB(O)C[C@@H]32)C1=O | 0.231 | -0.477 | -1.14 | -2.31 | -0.802 | -1.62 | -0.0562 (inactive) | 0.122 | -0.904 | -0.453 (inactive)
CC1CC/C=C\[C@H]2OC34C=CCN(Cn5nnc6ccccc65)C(=O)[C@H]3N(CCCCCCO)C(=O)[C@@H]4C2C(=O)O1 (stereo not given in full) | 0.264 | -0.0662 | 0.91 | 1.95 | 0.456 | 1.63 | 0.53 (inactive) | 0.8 | -0.657 | 0.0188 (inactive)
COc1ccc([Si](C)(C)[C@H]2[C@H](CC(=O)N3Cc4ccccc4C[C@H]3CO)O[C@@]3(C(=O)N(C)c4ccccc43)[C@@H]2C)cc1 | -0.962 | 1.43 | -1.42 | -2.67 | -4.05 | -0.592 | -0.0846 (inactive) | -1.1 | -0.748 | -0.299 (inactive)
C=CC1c2cc(O)c(OC)cc2CCN1C (stereo not given) | -1.24 | 0.281 | 0.0372 | 0.121 | 0.212 | -1.17 | -0.82 (inactive) | 0.222 | -0.67 | -0.535 (inactive)
NC(=O)N1C(=O)C2C(C1=O)C1C=C(CCCO)C2C(c2ccc(CN3CCCC3)cc2)N1Cc1sc2ccccc2c1Cl (stereo not given) | -0.142 | -0.501 | -0.389 | -2.67 | 0.0222 | 0.916 | -0.753 (inactive) | 0.0845 | 0.423 | -0.301 (inactive)
C[C@@H]1NC(=O)C([C@@H](C)OCc2ccccc2)NC(=O)[C@@]23C(=O)N[C@@H](Cc4ccccc4)C2[C@H](C)[C@@]2(C)O[C@H]2C3/C=C/C/C=C\CNC1=O (stereo not given in full) | -0.405 | 0.387 | -0.448 | -0.129 | -1.1 | -0.121 | 0.782 (inactive) | 0.514 | 0.186 | -0.0746 (inactive)
CC(C)OC(=O)CC(=O)CC(O)c1cccc([N+](=O)[O-])c1 (stereo not given) | 1.07 | 0.804 | 0.729 | 1.21 | 0.0484 | -0.524 | -0.718 (inactive) | 0.193 | -1.38 | 0.0126 (inactive)
O=C(NCc1ccccc1)[C@@H]1c2ccccc2C(=O)N(Cc2ccc(OC(F)(F)F)cc2)[C@H]1c1ccc(CO)cc1 | 1.29 | 0.711 | 0.77 | -0.279 | 0.473 | 2.44 | -0.602 (inactive) | -0.728 | 0.809 | 1.39 (inactive)
C=CC[C@@]12N=C(c3ccc(OCCCO)cc3)O[C@@H]1c1ccccc1N(CCC)C2=O | -0.604 | 0.96 | -1.16 | -1.79 | -3.66 | 1.07 | 2.64 (inactive) | -1.22 | -0.994 | 0.0626 (inactive)
C[C@]1(C(=O)O)c2ccccc2C(=O)N(Cc2cc(F)cc(C(F)(F)F)c2)[C@H]1c1ccc(CO)cc1 | 0.653 | 0.658 | -0.577 | 0.471 | 0.792 | -0.23 | 0.235 (inactive) | 0.383 | -0.703 | 1.27 (inactive)
CCCNC(=O)[C@@]1(c2ccc([N+](=O)[O-])cc2)CC(=O)N(C(C)C)[C@@H]1c1ccc(CO)cc1 | 0.186 | 0.81 | -0.359 | 0.167 | 0.11 | -0.534 | -0.584 (inactive) | 0.195 | 0.892 | 0.0564 (inactive)
CCCC#C[Si](O[C@H](CC)c1cn(Cc2ccccc2)nn1)(C(C)C)C(C)C | -0.164 | -0.782 | 0.709 | -0.588 | -0.439 | 0.0193 | -0.497 (inactive) | 0.973 | -1.16 | -0.406 (inactive)
CC(C)(C)N1CC=CC23O[C@@H]4/C=C\CCCOC(=O)C4[C@H]2C(=O)N(CCCCCO)[C@@H]3C1=O (stereo not given in full) | -0.373 | 1.03 | -0.927 | 1.59 | 0.382 | -0.0838 | 0.186 (inactive) | 0.116 | -0.00811 | -0.543 (inactive)
C=CCNC(=O)[C@H]1[C@@H]2C(=O)O[C@@H](c3ccccc3)[C@@H](c3ccccc3)N2[C@@H](c2ccc(OCCO)cc2)[C@]12C(=O)Nc1ccc(C#CC3(O)CCCCCC3)cc12 | 1.17 | 1.36 | -0.0346 | -2.27 | -1.41 | -1.57 | 0.43 (inactive) | -0.819 | -0.535 | 1.31 (inactive)

SMILES | z-score [1] | z-score [2] | z-score [3] | z-score [4] | z-score [5] | z-score [6] | z-score [7] | z-score [8] | z-score [9] | z-score [10]
CCCCCC1=C2CNC(CC(C)C)(C(=O)OC)C=C2C(C)C1=O (stereo not given) | -0.659 | -0.707 | 0.468 | -0.227 | -1.12 | 0.745 | -1.21 (inactive) | -0.324 | -1.53 | -0.683 (inactive)
C=C(COC)C(=O)CC[C@@H](OC(=O)c1ccccc1-c1ccccc1C(=O)O)c1ccc(OCCO)cc1 | -0.25 | 1.27 | -0.354 | -3.06 | -0.414 | -1.05 | -0.144 (inactive) | -0.163 | 0.0435 | -0.205 (inactive)
OCCCC1=CC(c2ccc(CN3CCCC3)cc2)N(Cc2cccc(OC(F)(F)F)c2)CC1 (stereo not given) | -4.68 | -0.267 | -4.99 | -3.3 | -3.83 | -0.125 | 0.367 (inactive) | -0.739 | -2.38 | 0.194 (inactive)
COC(=O)C[C@H]1O[C@@]2(C[C@@H]1[Si](C)(C)C)C(=O)N(C)c1ccccc12 | 0.904 | 0.69 | 0.606 | 0.561 | -0.356 | 1.23 | 0.63 (inactive) | -1.09 | 0.965 | 0.543 (inactive)
COc1ccc([Si](C)(C)[C@@H]2[C@@H](CC(=O)N(CCO)Cc3ccccc3)O[C@]3(C(=O)N(Cc4ccc(N5C(=O)c6cccc7cccc5c67)cc4)c4ccccc43)[C@H]2C)cc1 | -0.538 | 0.427 | -1.43 | -1.82 | -3.52 | -0.038 | 0.161 (inactive) | -1.02 | -1.18 | -1.51 (inactive)
COCCCNC(=O)[C@@]1(Sc2ccc(C)cc2)CC(=O)N(Cc2ccccc2C(F)(F)F)[C@@H]1c1ccc(CO)cc1I | -0.172 | 0.224 | 0.245 | -3.18 | -2.36 | -0.33 | -0.101 (inactive) | -0.339 | -1.33 | -0.731 (inactive)
COC(=O)[C@H](Cc1ccc(O)cc1)N[C@@H](/C=C/C1CC1)[C@H](O)Cc1ccccc1 | -0.0547 | -1.21 | 0.192 | -1.69 | -0.192 | -1.82 | -0.177 (inactive) | -0.512 | -1.01 | 0.0243 (inactive)
COc1ccc(C#Cc2ccc3c(c2)[C@]2(C(=O)N3)[C@H](C(=O)O)[C@H]3C(=O)O[C@H](c4ccccc4)[C@H](c4ccccc4)N3[C@@H]2c2ccccc2OCCO)cc1 | -1.23 | 1.19 | -2.52 | -3.32 | -4.18 | -3.99 | 2.1 (inactive) | -0.823 | -1.3 | -0.435 (inactive)
O=C(NCC(O)CO)C1N=C(c2ccc(OCCCO)cc2)N(c2ccccc2)O1 (stereo not given) | -0.508 | -0.293 | 0.285 | 1.22 | -1.53 | 0.499 | -0.761 (inactive) | -0.877 | 0.571 | -0.0914 (inactive)
C=C(CCCC)C(=O)CC[C@@H](OC(=O)c1ccccc1-c1ccccc1C(=O)O)c1ccccc1OCCO | 1.54 | 2.03 | -0.29 | -3.39 | -3.95 | -0.688 | 0.306 (inactive) | -0.67 | -0.203 | 0.573 (inactive)
CC(C)C[C@H]1NC(=O)C([C@@H](C)OCc2ccccc2)NC(=O)[C@@]23C(=O)N[C@@H](Cc4ccccc4)C2[C@H](C)[C@@]2(C)O[C@H]2C3/C=C/C/C=C\CNC1=O (stereo not given in full) | -0.469 | 1.9 | -0.3 | -0.936 | -1.53 | 0.169 | 0.679 (inactive) | -0.872 | 0.277 | 0.154 (inactive)
N#Cc1ccc(NN2C(C(O)C3CC=CCC3)C=CC3C(=O)N(c4ccccc4)C(=O)C32)cc1 (stereo not given) | -0.726 | -0.613 | 0.921 | -0.318 | -0.265 | -0.795 | -1.14 (inactive) | 0.418 | -0.508 | -0.997 (inactive)
C=C(COC)/C(=C/C[C@H](OC(C)=O)c1ccccc1OCCO)c1cc(C(=O)OC)ccc1OC | -0.168 | 1.66 | -0.63 | -3.06 | -1.74 | 0.532 | -0.112 (inactive) | 0.0983 | -1.29 | -0.0553 (inactive)
C=CCOC(=O)[C@@H]1[C@H]2C(=O)O[C@H](c3ccccc3)[C@H](c3ccccc3)N2[C@H](c2ccc(OCCOC(=O)[C@H]3C[C@H]4C(=O)N5CCC[C@H]5C(=O)N4[C@H]3c3cccc(OCCO)c3)cc2)[C@@]12C(=O)Nc1ccc(I)cc12 | -0.302 | -0.506 | -0.28 | 0.328 | -0.0082 | -2.08 | 0.667 (inactive) | -0.16 | -0.998 | 0.0981 (inactive)
O=C1C[C@@](C(=O)O)(c2ccc([N+](=O)[O-])cc2)[C@@H](c2ccc(CO)cc2)N1C1CCCCC1 | 0.903 | -0.0886 | -0.28 | -1.43 | -2.67 | 0.969 | -1.22 (inactive) | -0.145 | -0.247 | 0.361 (inactive)
